A selection: hits, their analogues and other compounds. The true share with any hit is near 1.7%.
GLP1R cytotox: cytotoxicity counter-screen for GLP-1 receptor inverse agonists; HEK293 cAMP-luciferase reporter cells, luminescence, 24 h; Potency, µM (top dose mostly 38.3 µM), without a hit: at the highest dose activity change, negative = inhibition, most hits filed as inhibitors; 410,000 tested, 0.13% active;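 further: loss of luciferase light is scored as toxicity; on the % scale 0 is the no-effect control and ±100 the full control effect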
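To flag toxic compounds, the library was rerun on cells for 24 hr at 37 deg C and 5% CO2. Viability-linked luminescence was captured 12 min after adding luciferase detection reagent.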
PTHR1 agonist: agonists of human PTHR1 parathyroid hormone receptor; HEK293 GP2 PTHR1 cells, GloSensor cAMP luminescence, 1 h; Potency, µM (top dose mostly 115 µM), for the others: top-dose activation, usual class: activators; 410,000 tested, 0.075% active; further: nearly all actives have a fitted effect of over 55% in size
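HEK-293-derived GP2 cells expressing PTHR1 and a GloSensor cAMP reporter, 3,000/well, plated overnight, given luciferin plus IBMX (each 0.5 mM as added) for 1 h at 37 °C, then compound for 1 h at 37 °C. Luminescence was read after 15 min at room temperature.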
GLP1R inv ag: acts as inverse agonist at human GLP-1 receptor; Potency, µM (doses to about 38.3 µM), for the others: at the top dose activity change, negative = inhibition, actives largely listed as inhibitors; P43220; HEK293 GLP-1R CRE-luciferase, luminescence, 24 h; GLP-1R form is constitutively active; 410,000 tested, 1.6% active; AID 624417; further: on the % scale 0 is the no-effect control and ±100 the full control effect; nearly all actives have a fitted effect of over 55% in size
Target sequence (P43220 whole entry, looked up): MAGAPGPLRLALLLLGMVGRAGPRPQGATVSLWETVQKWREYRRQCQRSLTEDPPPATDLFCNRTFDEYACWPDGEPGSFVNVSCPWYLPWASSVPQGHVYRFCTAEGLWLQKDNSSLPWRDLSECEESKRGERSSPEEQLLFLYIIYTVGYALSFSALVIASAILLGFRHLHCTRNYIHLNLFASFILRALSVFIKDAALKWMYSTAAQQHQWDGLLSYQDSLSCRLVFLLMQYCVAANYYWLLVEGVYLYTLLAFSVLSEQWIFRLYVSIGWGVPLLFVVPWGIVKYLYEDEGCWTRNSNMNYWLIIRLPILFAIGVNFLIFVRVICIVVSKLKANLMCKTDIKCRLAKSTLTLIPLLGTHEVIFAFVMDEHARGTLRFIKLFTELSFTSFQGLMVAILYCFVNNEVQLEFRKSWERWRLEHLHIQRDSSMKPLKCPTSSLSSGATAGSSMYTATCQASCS
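HEK293 cells stably co-expressing a cAMP-responsive luciferase reporter and constitutively active GLP-1R were seeded, incubated 12 h, then exposed to compounds for 24 h at 37 C. Luminescence was read 12 min after detection reagent; inverse agonists lower signal.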
GLP1R ag: agonists of human GLP-1 receptor. HEK293 GLP-1R CRE-luciferase, luminescence, 4-6 h; cells express a hypersensitive GLP-1R form. Potency, µM (top dose mostly 45.6 µM), for the others: top-dose activation, most hits filed as activators. 380,000 tested, 0.007% active. P43220. AID 624172; further: % of control where 0% means no effect
* marks the source's active call; other numbers are inactive results; i = inactive; u = inconclusive; x = no result given; ! = a repeat was not active; [ ] = another dose, or the depositor's remark. The call rests on the fitted dose curve; in most records, active means well fitted curve in the direction sought with a large enough effect; inconclusive means small, poorly fitted or top-dose-only effect, or another doubt; inactive means no such curve, though single readings can be large; an effect the other way counts as inactive or inconclusive. Potency means the concentration at half of the fitted maximal effect.

SMILES	GLP1R cytotox	PTHR1 agonist	GLP1R inv ag	GLP1R ag
Cc1nn(Cc2ccc(Cl)cc2Cl)c(C)c1NC(=O)c1ccc(COc2cc(Cl)ccc2Cl)o1	-11.8%	-22.5%	u	1.7%
Cc1[nH]c(C(=O)O)c(C#N)c1C(=O)c1ccccc1	-10.6%	-14.6%	1.1%	0.0%
O=C(NC1CCCC1)C(c1ccccc1F)N(C(=O)Cc1cccs1)c1ccc2c(c1)OCCO2 (stereo unspecified)	5.3%	-10.7%	10µM*	4.2%
CN(Cc1nc2ccccc2c(=O)[nH]1)C(=O)c1ccccc1OCc1ccc(Cl)cc1	-4.5%	-30.2%	u	15.8%
O=C(c1cc(-c2ccco2)on1)N1CCOCC1	6.8%	i	4.3%	1.3%
CCOc1ccc(C(=O)Nc2cccc(NC(=O)c3ccc(C(C)(C)C)cc3)c2)cc1Br	-7.3%	-14.6%	-6.5%	x
COc1ccc(NC(C)C(=O)Nc2ccc(C#N)cc2)cc1Cl (stereo unspecified)	-2.4%	i	u	3.7%
CCSC1=NC2(CCN(C(=O)NC3CCCCC3)CC2)N=C1c1ccc(C)cc1	-9.6%	i	14.1%	x
CC(C)(C)c1ccc(-c2nnc(-c3ccccc3NC(=O)c3cccc(C(F)(F)F)c3)o2)cc1	-7.0%	-18.6%	13.8%	-1.3%
COc1ccc(-c2nc(CN3CCC(C(=O)NCCCN4CCN(c5ccccc5F)CC4)CC3)c(C)o2)cc1OC	12.6µM*	-0.2%	10µM*	x
O=c1c(S(=O)(=O)c2cccc(Cl)c2)cn(Cc2ccccc2)c2cc(N3CCOCC3)c(F)cc12	-17.1%	-23.5%	-1.1%	x
COc1ccc(Cl)cc1NC(=O)CSc1nnc(C)n2c1cc1occc12	-3.0%	i	28.0%	x
CN(C)CC/C=C1/c2ccccc2CS(=O)(=O)c2ccccc21	-8.0%	-19.9%	7.5%	6.0%
CCC1CCc2sc(C(=O)NC3CCN(Cc4ccccc4)CC3)cc2C1 (stereo unspecified)	u	-14.2%	5.01µM*	7.6%
CCC1CCc2sc(C(=O)NCC(c3ccccc3OC)N3CCCC3)cc2C1 (stereo unspecified)	u	i	5.01µM*	18.8%
COC(=O)c1cc2c(n1S(=O)(=O)c1ccc(C)cc1)C(=O)C(=O)c1[nH]cc(C(=O)OCc3ccccc3)c1-2	3.98µM*	-15.9%	u	-16.6%
COC(=O)c1ccc2c(c1)C(C)(C)C(/C=C/c1ccccc1O)=[N+]2C	10µM*	-17.9%[57.5 µM]	u	-23.0%
O=C1OCCN1C(=O)[C@H]1[C@H](c2ccc(F)cc2)C(c2cccc(Cl)c2)=NN1c1ccc(Br)cc1	396.5%	-11.4%	8.91µM*	-3.8%
O=C1c2ccccc2C(=O)c2c(NCc3cccnc3)cccc21	-1.6%	-5.9%	14.4%	2.9%
NC(=O)c1nsc(C(=O)N(Cc2ccc(F)cc2)C(C(=O)NC2CCCC2)c2ccco2)c1N (stereo unspecified)	2.3%	i	-10.7%	3.3%
COc1cc(-c2noc(-c3ccc(NCCc4ccccc4)c([N+](=O)[O-])c3)n2)cc(OC)c1OC	2.5%	-6.7%	12.8%	x
CC(=O)c1ccc(NC(=O)Cn2cc(S(=O)(=O)Cc3cccc(Cl)c3)c3ccccc32)cc1	u	-38.5%	10µM*	x
NC(=O)C(c1ccc(Br)cc1)c1ccc(C(=O)c2ccccc2)cc1 (stereo unspecified)	-6.1%	-19.8%	11.2µM*	7.9%
Cc1ccc(S(=O)(=O)NC2CCCc3ccccc32)cc1C (stereo unspecified)	-4.2%	-8.1%[57.5 µM]	5.01µM*	1.8%
Cc1ccc(CCNC(=O)c2c(C)nn(-c3ccc(F)cc3)c2-n2cccc2)cc1	-23.2%	-2.4%	6.31µM*	24.5%
SMILES	GLP1R cytotox	PTHR1 agonist	GLP1R inv ag	GLP1R ag
CC1=NN(c2ccccc2)C(=O)/C1=C\C=C1\N(C)c2ccccc2C1(C)C	-11.1%	-13.0%	11.2µM*	-1.3%
Nc1nc(-c2ccc(Br)cc2)cs1	63.5%	i	u	1.6%
COc1ccc(CCC(=O)N2c3ccccc3N=C(c3ccc(C(F)(F)F)cc3)C2C(=O)NC(C)C)cc1 (stereo unspecified)	0.8%	-34.4%	-8.9%	x
CC1(C)C([N+](=O)[O-])C(c2ccccc2O)NC(c2ccccc2O)C1[N+](=O)[O-] (stereo unspecified)	21.4%	i	10µM*	5.8%
CCOc1ccc(S(=O)(=O)N2CCC(C(=O)N3CCN(c4ccccc4F)CC3)CC2)cc1C	9.5%	-19.1%	5.62µM*	1.7%
CCCCOc1ccc(CNC(=O)Cc2ccc(NC(=O)N3CCCCc4ccccc43)cc2)cc1	-6.2%	i	u	x
O=C(Nc1nnc(SCc2ccc(F)cc2)s1)c1cccnc1Cl	-10.9%	-15.3%	-6.8%	-2.9%
COc1ccc(CN(Cc2ccco2)c2cnc(S(C)(=O)=O)nc2C(=O)Nc2ccc(C)c(C)c2)cc1	-9.8%	-21.6%	0.5%	x
COCCN1CCCC(CNCc2cn(C)nc2-c2ccc(Oc3ccccc3)cc2)C1 (stereo unspecified)	u	-16.5%	u	15.7%
CCN1CCN(S(=O)(=O)c2ccc(Cl)c(C(=O)N(CCc3ccccc3)Cc3ccccc3)c2)CC1	u	-15.2%	u	4.9%
COc1ccc(CCN2C(=O)CSC2=S)cc1OC	u	-11.8%	5.62µM*	1.5%
Cc1ccc(CN(C(=O)Nc2cccc(Cl)c2)c2ccccn2)cc1	-13.8%	i	u	x
COc1ccc(CNC(=O)C(=O)NCC(c2ccco2)S(=O)(=O)c2ccc(Cl)cc2)cc1 (stereo unspecified)	-10.2%	-8.4%	23.5%	x
COc1cccc(NC(=O)C2(C)CCN2CCc2ccccc2)c1 (stereo unspecified)	0.3%	-12.6%	11.2µM*	4.9%
COc1ccccc1NC(=O)c1sc2nc(C)c(C(=O)Nc3ccc(C)cc3C)c(-c3ccc(Br)cc3)c2c1N	14.2%	i	-1.0%	x
Cc1onc(-c2ccccc2Cl)c1C(=O)Nc1nc2c(s1)CCCC2	-0.9%	-3.0%	10µM*	-6.8%
Cc1cccc(NNC(=S)Nc2ccccc2)c1	u	i	5.62µM*	-0.9%
Cc1nc2ncnn2c(N2CCN(C(c3ccccc3)c3ccccc3)CC2)c1C	-7.0%	-24.6%[57.5 µM]	0.0%	-2.4%
CCC(C)Sc1ccc(-c2nc3cc(C)ccn3c2NC2CCCCC2)cc1 (stereo unspecified)	6.0%	i	10µM*!	-0.5%
c1ccc(C2=NNC(c3ccco3)=Nc3ccccc32)cc1	2.6%	-21.2%	u	0.3%
CN(Cc1ccc(F)cc1)C(=O)c1cccc(S(=O)(=O)N2CCN(Cc3ccccc3)CC2)c1	-12.8%	-25.4%	u	8.0%
Cc1ccc(NC(=O)C2CCCN(c3ncnc4c3nc3n4CCCCC3)C2)cc1F (stereo unspecified)	3.4%	-44.2%	3.55µM*	x
CC1CCN(Cc2c(O)ccc3c(=O)c(Oc4ccccc4Cl)c(C(F)(F)F)oc23)CC1	-6.6%	-40.5%	-0.8%	x
Cc1cc(C)c2cc(C(=O)N(C)C3CCN(C)CC3)[nH]c2c1	7.5%	i	5.01µM*	8.9%
